Assay results reported in the supplement of paper PMC10849652.
Of roughly 8,800 targets only a part is listed; those with a hit were picked by preference. About 0.5% of all pairs of compound and target were hits. Unmarked numbers belong to inactive results.

Experiments:
Assay in all cases: log2 fold change, soluble protein after heating vs DMSO (PISA); higher = thermal stabilisation; K562 lysate, 10 uM; active = over 0.2 and 3.5 SD of the protein, either way, in both replicates (recomputed)
[1] = compound: CS(=O)(=O)CCNCc1ccc(-c2ccc3ncnc(Nc4ccc(OCc5cccc(F)c5)c(Cl)c4)c3c2)o1 [lapatinib]
How it was run: (§1)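 A 30 min treatment with 10 μM compound was applied to crude K562 extract at 1 mg/mL protein in PBS pH 7.4 with 1 mM MgCl2. Heating for 3 min spanned 48°C-58°C, after which aliquots were pooled, adjusted to 0.5% NP-40 at 4°C and spun at 21,000xg for 90 min. TMTpro 16plex LC-MS/MS of the supernatant, with channel sums equalised, gave values recorded as log-two fold change in thermal stability against solvent controls, from duplicates.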

[2] = compound: CS(=O)(=O)N1CCN(Cc2cc3nc(-c4cccc5[nH]ncc45)nc(N4CCOCC4)c3s2)CC1 [pictilisib]
How it was run: as §1

[3] = compound: C[C@@H](Oc1cc(-c2cnn(C3CCNCC3)c2)cnc1N)c1c(Cl)ccc(F)c1Cl [crizotinib]
How it was run: as §1

[4] = compound: C[C@H](C1=CC=C(C=C1)C(=O)NC2=C3C=CNC3=NC=C2)N
How it was run: as §1

[5] = compound: C[C@H](Nc1ncnc2nc[nH]c12)c1cc2cccc(Cl)c2c(=O)n1-c1ccccc1 [duvelisib]
How it was run: as §1

[6] = compound: Cc1cc(Nc2cc(CN3CCOCC3)c3nc(C)c(Cc4ccc(Cl)cc4F)n3n2)n[nH]1 [gandotinib]
How it was run: as §1

[7] = compound: Cc1cc(Nc2cc(N3CCN(C)CC3)nc(Sc3ccc(NC(=O)C4CC4)cc3)n2)n[nH]1 [tozasertib]
How it was run: as §1

[8] = compound: Cc1ccc(-n2nc(C(C)(C)C)cc2NC(=O)Nc2ccc(OCCN3CCOCC3)c3ccccc23)cc1 [doramapimod]
How it was run: as §1

[9] = compound: Cc1ccc(NC(=O)c2ccc(CN3CC[C@H](N(C)C)C3)c(C(F)(F)F)c2)cc1Nc1nccc(-c2cncnc2)n1 [bafetinib]
How it was run: as §1

[10] = compound: Cc1cccc(CC(=O)N2CCc3c2ccc(-c2cn(C)c4ncnc(N)c24)c3F)n1
How it was run: as §1

[11] = compound: Cc1cn(-c2cc(NC(=O)c3ccc(C)c(Nc4nccc(-c5cccnc5)n4)c3)cc(C(F)(F)F)c2)cn1 [nilotinib]
How it was run: as §1

[12] = compound: Cc1nc(Nc2n[nH]c3c2CN(C(=O)N[C@H](CN(C)C)c2ccccc2)C3(C)C)c2sccc2n1
How it was run: as §1

[13] = compound: Cc1nc(Nc2ncc(C(=O)Nc3c(C)cccc3Cl)s2)cc(N2CCN(CCO)CC2)n1 [dasatinib]
How it was run: as §1

[14] = compound: Cc1ncc(-c2ccnc(Nc3ccc(S(C)(=O)=O)cc3)n2)n1C(C)C
How it was run: as §1

[15] = compound: Cn1cc(-c2ccc3c(c2)CCN3C(=O)Cc2cccc(C(F)(F)F)c2)c2c(N)ncnc21
How it was run: as §1

[16] = compound: Cn1cc(CNCC2CCN(c3ncc(C(=O)NO)cn3)CC2)c2ccccc21 [quisinostat]
How it was run: as §1

[17] = compound: Cn1cncc1[C@@](N)(c1ccc(Cl)cc1)c1ccc2c(c1)c(-c1cccc(Cl)c1)cc(=O)n2C [tipifarnib]
How it was run: as §1

[18] = compound: NC(=O)Nc1cc(-c2cccc(F)c2)sc1C(=O)N[C@H]1CCCNC1
How it was run: as §1

[19] = compound: NC(=O)c1cnc(N[C@@H]2CCCC[C@@H]2N)nc1Nc1cccc(-n2nccn2)c1
How it was run: as §1

[20] = compound: NC1(c2ccc(-c3nc4ccn5c(=O)[nH]nc5c4cc3-c3ccccc3)cc2)CCC1
How it was run: as §1

Sequence of UniProt Q16637 (Q16637 whole entry, looked up): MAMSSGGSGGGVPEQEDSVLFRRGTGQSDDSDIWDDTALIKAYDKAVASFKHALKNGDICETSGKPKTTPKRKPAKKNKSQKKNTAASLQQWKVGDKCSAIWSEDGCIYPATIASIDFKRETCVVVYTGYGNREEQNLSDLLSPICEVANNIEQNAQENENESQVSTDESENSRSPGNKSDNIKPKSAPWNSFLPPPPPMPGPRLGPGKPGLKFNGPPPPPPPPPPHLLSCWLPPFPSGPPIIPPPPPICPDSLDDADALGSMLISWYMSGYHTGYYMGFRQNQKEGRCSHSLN
Sequence of UniProt Q86XZ4 (Q86XZ4 whole entry, looked up): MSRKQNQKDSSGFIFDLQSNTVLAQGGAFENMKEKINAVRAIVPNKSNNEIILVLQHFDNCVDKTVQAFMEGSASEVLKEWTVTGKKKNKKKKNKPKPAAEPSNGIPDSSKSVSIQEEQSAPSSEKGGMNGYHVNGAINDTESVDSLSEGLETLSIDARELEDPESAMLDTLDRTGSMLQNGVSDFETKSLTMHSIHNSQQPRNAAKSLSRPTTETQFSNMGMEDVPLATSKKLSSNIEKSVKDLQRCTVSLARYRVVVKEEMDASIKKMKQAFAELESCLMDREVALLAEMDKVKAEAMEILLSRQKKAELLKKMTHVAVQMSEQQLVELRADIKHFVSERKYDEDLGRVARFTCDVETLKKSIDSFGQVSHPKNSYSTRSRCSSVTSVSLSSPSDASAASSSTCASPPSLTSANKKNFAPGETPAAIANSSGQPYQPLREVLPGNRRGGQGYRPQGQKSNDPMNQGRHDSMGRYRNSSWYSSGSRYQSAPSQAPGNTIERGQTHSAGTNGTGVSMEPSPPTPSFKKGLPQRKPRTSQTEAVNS
Sequence of UniProt Q53T94 (Q53T94 whole entry, looked up): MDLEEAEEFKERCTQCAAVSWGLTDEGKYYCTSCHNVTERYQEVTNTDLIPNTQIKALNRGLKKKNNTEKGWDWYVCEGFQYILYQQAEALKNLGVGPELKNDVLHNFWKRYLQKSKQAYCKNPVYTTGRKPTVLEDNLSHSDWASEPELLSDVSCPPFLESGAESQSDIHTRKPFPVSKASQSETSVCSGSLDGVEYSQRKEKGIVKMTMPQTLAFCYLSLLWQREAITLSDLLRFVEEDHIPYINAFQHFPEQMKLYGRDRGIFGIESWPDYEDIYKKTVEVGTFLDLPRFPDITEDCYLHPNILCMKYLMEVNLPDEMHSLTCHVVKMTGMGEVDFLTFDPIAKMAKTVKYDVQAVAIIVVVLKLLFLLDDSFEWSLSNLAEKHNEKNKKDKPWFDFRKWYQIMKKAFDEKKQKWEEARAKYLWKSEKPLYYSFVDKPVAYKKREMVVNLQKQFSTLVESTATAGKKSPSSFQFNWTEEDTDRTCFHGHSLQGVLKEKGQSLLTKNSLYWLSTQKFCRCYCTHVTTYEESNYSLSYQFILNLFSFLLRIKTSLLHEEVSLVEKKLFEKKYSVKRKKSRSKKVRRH
Sequence of UniProt P50225 (P50225 whole entry, looked up): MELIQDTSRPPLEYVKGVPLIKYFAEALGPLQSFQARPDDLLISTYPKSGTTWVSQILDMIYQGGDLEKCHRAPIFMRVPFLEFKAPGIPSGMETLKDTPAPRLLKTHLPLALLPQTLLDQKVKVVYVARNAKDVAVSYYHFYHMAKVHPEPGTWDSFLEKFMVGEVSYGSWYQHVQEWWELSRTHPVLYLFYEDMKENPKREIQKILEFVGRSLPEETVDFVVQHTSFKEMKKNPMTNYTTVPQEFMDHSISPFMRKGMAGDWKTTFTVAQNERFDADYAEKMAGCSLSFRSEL
Sequence of UniProt P53985 (P53985 whole entry, looked up): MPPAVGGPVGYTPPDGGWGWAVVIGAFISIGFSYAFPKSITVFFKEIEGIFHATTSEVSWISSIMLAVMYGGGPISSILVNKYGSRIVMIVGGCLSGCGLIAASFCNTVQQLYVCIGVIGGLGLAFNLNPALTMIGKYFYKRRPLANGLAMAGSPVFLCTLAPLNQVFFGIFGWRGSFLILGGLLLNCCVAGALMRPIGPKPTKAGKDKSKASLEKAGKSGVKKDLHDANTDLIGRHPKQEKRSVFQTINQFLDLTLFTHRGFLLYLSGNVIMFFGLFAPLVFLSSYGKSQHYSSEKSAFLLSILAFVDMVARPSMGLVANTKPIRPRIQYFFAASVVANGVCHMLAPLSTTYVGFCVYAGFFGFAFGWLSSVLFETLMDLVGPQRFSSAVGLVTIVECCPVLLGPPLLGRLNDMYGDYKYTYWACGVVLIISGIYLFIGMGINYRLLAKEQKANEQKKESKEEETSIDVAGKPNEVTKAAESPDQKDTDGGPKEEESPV
Sequence of UniProt Q15527 (Q15527 whole entry, looked up): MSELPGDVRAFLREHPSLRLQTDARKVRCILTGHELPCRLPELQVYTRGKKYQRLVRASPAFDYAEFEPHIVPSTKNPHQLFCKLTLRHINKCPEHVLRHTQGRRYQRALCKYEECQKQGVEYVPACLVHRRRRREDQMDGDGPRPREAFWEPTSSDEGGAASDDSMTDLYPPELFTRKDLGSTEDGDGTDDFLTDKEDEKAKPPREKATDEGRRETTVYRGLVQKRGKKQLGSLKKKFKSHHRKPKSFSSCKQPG
Sequence of UniProt Q13148 (Q13148 whole entry, looked up): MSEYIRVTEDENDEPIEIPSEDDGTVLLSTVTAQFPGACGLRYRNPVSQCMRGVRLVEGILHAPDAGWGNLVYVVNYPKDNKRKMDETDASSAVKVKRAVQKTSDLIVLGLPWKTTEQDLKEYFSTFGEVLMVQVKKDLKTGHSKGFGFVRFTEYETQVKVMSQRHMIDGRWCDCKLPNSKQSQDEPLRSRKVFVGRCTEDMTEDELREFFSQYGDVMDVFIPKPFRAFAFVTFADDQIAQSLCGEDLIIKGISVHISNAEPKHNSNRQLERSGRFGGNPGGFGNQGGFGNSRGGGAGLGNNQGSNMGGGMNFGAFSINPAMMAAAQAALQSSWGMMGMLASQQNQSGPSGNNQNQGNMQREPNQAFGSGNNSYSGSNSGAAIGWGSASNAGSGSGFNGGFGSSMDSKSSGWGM
Sequence of UniProt Q86XK3 (Q86XK3 whole entry, looked up): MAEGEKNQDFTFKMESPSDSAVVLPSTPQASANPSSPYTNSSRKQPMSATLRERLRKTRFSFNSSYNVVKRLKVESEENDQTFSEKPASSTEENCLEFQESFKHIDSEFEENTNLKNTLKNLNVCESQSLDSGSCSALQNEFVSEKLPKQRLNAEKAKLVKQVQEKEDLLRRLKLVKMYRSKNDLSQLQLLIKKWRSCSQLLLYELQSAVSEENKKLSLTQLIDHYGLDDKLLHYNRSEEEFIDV
Sequence of UniProt Q9P289 (Q9P289 whole entry, looked up): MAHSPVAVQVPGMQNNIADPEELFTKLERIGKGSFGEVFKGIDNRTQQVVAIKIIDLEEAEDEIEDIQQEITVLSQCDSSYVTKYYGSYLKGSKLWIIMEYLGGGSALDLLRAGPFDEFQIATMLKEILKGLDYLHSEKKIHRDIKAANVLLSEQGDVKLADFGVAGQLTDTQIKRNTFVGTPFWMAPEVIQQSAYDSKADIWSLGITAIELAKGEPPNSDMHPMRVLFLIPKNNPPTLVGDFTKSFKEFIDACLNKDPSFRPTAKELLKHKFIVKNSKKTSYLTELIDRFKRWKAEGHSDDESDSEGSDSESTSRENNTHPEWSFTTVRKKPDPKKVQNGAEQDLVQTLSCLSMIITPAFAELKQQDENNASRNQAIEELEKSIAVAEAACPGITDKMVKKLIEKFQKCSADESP
Sequence of UniProt Q08AE8 (Q08AE8 whole entry, looked up): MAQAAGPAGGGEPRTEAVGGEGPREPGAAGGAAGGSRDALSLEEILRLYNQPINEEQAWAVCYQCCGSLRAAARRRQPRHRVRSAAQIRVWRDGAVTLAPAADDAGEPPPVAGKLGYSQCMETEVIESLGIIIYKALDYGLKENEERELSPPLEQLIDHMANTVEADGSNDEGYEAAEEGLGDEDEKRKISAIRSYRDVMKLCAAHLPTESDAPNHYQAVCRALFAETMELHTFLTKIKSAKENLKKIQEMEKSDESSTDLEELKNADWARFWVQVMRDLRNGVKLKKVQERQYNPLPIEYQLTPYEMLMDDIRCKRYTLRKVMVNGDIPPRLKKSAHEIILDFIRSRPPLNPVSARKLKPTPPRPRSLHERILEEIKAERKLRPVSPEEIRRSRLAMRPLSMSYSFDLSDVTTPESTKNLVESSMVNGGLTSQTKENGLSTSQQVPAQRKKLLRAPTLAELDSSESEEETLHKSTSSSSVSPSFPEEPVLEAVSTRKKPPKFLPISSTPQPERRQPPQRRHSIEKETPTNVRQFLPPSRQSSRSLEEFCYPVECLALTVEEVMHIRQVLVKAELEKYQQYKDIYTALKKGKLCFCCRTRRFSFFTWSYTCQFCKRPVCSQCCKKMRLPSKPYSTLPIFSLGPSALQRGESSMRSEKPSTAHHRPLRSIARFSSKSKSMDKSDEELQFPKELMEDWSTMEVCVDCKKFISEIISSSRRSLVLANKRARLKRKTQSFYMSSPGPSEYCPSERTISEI
Sequence of UniProt Q96BD8 (Q96BD8 whole entry, looked up): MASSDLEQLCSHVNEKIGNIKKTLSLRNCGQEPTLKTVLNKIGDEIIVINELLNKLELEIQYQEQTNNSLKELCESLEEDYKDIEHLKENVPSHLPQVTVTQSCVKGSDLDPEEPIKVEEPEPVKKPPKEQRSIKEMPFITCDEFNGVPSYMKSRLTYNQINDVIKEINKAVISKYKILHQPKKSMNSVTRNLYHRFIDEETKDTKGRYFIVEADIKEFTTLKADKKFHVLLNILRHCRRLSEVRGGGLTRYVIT

Target	log2 fold change [1]	log2 fold change [2]	log2 fold change [3]	log2 fold change [4]	log2 fold change [5]	log2 fold change [6]	log2 fold change [7]	log2 fold change [8]	log2 fold change [9]	log2 fold change [10]	log2 fold change [11]	log2 fold change [12]	log2 fold change [13]	log2 fold change [14]	log2 fold change [15]	log2 fold change [16]	log2 fold change [17]	log2 fold change [18]	log2 fold change [19]	log2 fold change [20]
TAOK2 (UniProt Q9UL54)	-0.049	-0.054	-0.081	-0.136	-0.002	0.07	-0.026	0.046	-0.004	0.261	0.033	-0.069	-0.231	0.012	0.052	-0.516 (active)	0.033	0.022	-0.008	–
TARDBP (UniProt Q13148)	0.002	0.145	0.018	0.005	-0.045	0.115	0.022	0.282	-0.055	0.044	-0.146	-0.079	-0.005	-0.051	0.007	-0.087	-0.554 (active)	0.136	0.021	0.027
STK24 (UniProt B4DR80)	0.006	0	0.044	0.034	-0.016	0.089	0.001	-0.054	0.004	0	0.031	0.298 (active)	0.092	0.086	-0.005	-0.019	0.007	0.187	0.023	-0.005
SULT1A1 (UniProt P50225)	0.023	-0.052	-0.074	-0.014	-0.009	-0.023	-0.002	-0.037	-0.025	0.046	0.029	-0.074	0.009	-0.028	-0.007	-0.006	-0.043	0.047	0.007	-0.021
SRRT (UniProt Q9BXP5)	0.005	-0.029	-0.055	0.059	-0.007	-0.072	0.032	0.066	-0.023	-0.018	-0.013	-0.028	-0.087	-0.005	0.026	-0.058	0.013	0.058	0.016	-0.023
TAF1B (UniProt Q53T94)	0.012	0.062	-0.036	-0.058	0.34	-0.157	0.304	0.017	-0.004	0.134	-0.061	-0.067	-0.174	-0.105	0.635	-0.064	-0.103	0.017	0.015	–
SLC16A1 (UniProt P53985)	-0.009	0.019	0.006	-0.341 (active)	-0.011	0.22	-0.008	-0.017	-0.041	0.246 (active)	0.044	0.043	0.137	-0.009	-0.005	-0.064	0.005	0.012	-0.028	-0.003
SURF2 (UniProt Q15527)	-0.005	-0.049	-0.031	-0.008	0.014	0.092	-0.061	-0.018	-0.055	0.111	-0.192	-0.052	-0.045	0.195	-0.031	-0.054	0.066	-0.036	0.014	–
SKA1 (UniProt Q96BD8)	0.001	0.043	0.009	-0.032	0.042	0.001	0.086	0.037	-0.029	0.024	-0.095	0.052	-0.034	0.023	-0.032	-0.104	0.039	0.038	-0.042	0.014
SPATS2 (UniProt Q86XZ4)	0.027	-0.119	0.09	-0.016	0.048	0.145	-0.062	-0.126	-0.206	-0.164	-0.069	0.042	-0.073	0.074	-0.03	0.144	0.013	-0.107	-0.005	-0.013
STAT2 (UniProt P52630)	0.005	-0.024	-0.146	0.008	0.004	-0.082	0.047	0.037	-0.078	0.093	-0.017	0.006	-0.024	-0.086	0.025	-0.117	-0.024	0.054	0.016	-0.016
STK26 (UniProt Q9P289)	-0.011	0.024	0.007	-0.003	0.005	0.061	0.005	-0.036	-0.015	-0.004	-0.033	0.25 (active)	0.102	0.044	0.029	-0.035	-0.013	0.104	0.002	-0.008
SPATA5 (UniProt Q8NB90)	-0.017	-0.009	-0.046	-0.027	-0.015	-0.13	0.02	-0.017	-0.05	0.034	0.001	0.006	-0.052	-0.002	0.011	-0.023	-0.002	0.03	0.001	-0.064
SPIRE1 (UniProt Q08AE8)	-0.019	0.012	-0.072	-0.281 (active)	-0.021	0.128	-0.023	0.151	-0.031	0.134	0.064	0.011	0.037	-0.03	0.025	-0.186	0.055	-0.032	0.042	-0.01
SFR1 isoform 2 (UniProt Q86XK3)	0.001	0.053	0.006	0.09	0.043	0.169	-0.002	0.068	-0.097	0.261 (active)	-0.029	0.068	0.055	0.045	-0.058	-0.029	0.072	-0.004	0.02	-0.039
SMN1 (UniProt Q16637)	0.086	0.035	-0.183	-0.031	0.021	-0.056	0.049	0.022	0.036	0.158	0.012	0.019	-0.005	-0.023	0.05	-0.146	0	-0.001	0.047	0
